# Screens from PubChem BioAssay.
# This is a sample that favours compounds with a hit; in the whole collection about 5.3% have one here.
# Tau fluor cs – counter-screen for tau fibril formation inhibitors; Potency, µM (titrated, usually from 57.7 µM), without a hit: at the highest dose activity change, negative = decrease; 280,000 compounds, 0.93% hits; AID 1463; tau K18 P301L Alexa594 fluorescence, heparin fibrillization; further: potency means the concentration at half of the fitted maximal effect; nearly all actives have a fitted effect of over 55% in size
#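 Human tau K18 P301L (15 uM unlabeled, 0.24 uM Alexa 594-labeled) in 100 mM sodium acetate pH 7 with 20 uM heparin, 6 hr at 37 C. ThT 30 uM added, 1 hr ambient; Alexa 594 FP and total fluorescence read at 555/632 nm.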
# Tau fibril FP – tau fibrillization inhibition (FP); K18 P301L tau heparin fibrillization, Alexa594 FP, 6 h; P10636; 280,000 compounds, 0.39% hits; Potency, µM (doses to about 57.7 µM), without a hit: at the highest dose activity, negative = inhibition, hits mostly inhibitors; further: potency means the concentration at half of the fitted maximal effect; nearly all actives have a fitted effect of over 55% in size
# Target sequence (P10636 561-689 P618L limits assumed): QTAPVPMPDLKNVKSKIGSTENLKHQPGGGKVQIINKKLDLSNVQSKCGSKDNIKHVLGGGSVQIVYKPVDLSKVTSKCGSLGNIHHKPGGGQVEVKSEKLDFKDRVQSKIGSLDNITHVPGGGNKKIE
#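 Human tau K18 […] P301L fragment, 15 uM unlabeled plus 0.24 uM Alexa 594-labeled tau (final), with compound and 20 uM heparin in 100 mM sodium acetate pH 7; 6 hr at 37 C, then Alexa 594 FP read.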
# JMJD2E inh – blocks human JMJD2E demethylase activity; B2RXH2; JMJD2E catalytic domain, FDH-coupled NADH fluorescence (FDH is formaldehyde dehydrogenase); Potency, µM (top dose mostly 57.1 µM), without a hit: at the highest dose activity change, negative = inhibition, usual class: inhibitors; 230,000 compounds, 1.6% hits; AID 2147; active means well fitted inhibition curve with a large enough effect, not every such curve was filed as active; inconclusive means small, poorly fitted or top-dose-only effect, or another doubt; inactive means no such curve, though single readings can be large or run the other way;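 further: potency means the concentration at half of the fitted maximal effect; 0% = wells with enzyme and -100% = buffer wells without enzyme; nearly all actives have a fitted effect of over 50% in size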
# Target sequence (B2RXH2 1-337 limits assumed): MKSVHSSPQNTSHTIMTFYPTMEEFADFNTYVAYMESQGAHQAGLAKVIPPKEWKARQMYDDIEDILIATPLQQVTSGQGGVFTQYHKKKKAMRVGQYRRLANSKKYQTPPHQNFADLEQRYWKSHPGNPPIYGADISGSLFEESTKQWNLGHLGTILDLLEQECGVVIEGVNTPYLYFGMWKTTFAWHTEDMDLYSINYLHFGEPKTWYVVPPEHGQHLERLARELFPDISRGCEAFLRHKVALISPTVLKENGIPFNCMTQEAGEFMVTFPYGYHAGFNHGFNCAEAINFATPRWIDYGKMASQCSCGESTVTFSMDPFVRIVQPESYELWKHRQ
# Sfp inh – inhibitors of Bacillus subtilis Sfp phosphopantetheinyl transferase | Q9F4F7 | Biochemical Sfp PPTase activity, qHTS | Potency, µM, for the others: largest response in the series, negative = inhibition, most hits filed as inhibitors | 310,000 compounds, 3.5% hits | AID 1490;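 further: the enzyme is Sfp with the accession as filed and its product quenches rhodamine fluorescence; potency means the concentration at half of the fitted maximal effect; 0% = enzyme reaction without inhibitor and -100% = no enzyme wells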
#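 Fluorescence-quenching assay with 15 nM Sfp, 5 uM rhodamine-CoA and 12.5 uM BHQ-2-labelled ybbR peptide in pH 7.6 Hepes/MgCl2 buffer. Enzyme was pre-incubated with compound for 15 min at room temperature. Rate was taken from the 30-min fluorescence change (525/598 nm).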
# FBPA coupling cs – inhibits coupling enzyme system, counter-screen for aldolase hits. coupling enzyme system counterscreen, AmpLite Red fluorescence. activity change, negative = inhibition, % at 58.2 µM, hits read low. 290,000 compounds, 0.67% hits. AID 2472; in the data active means activity change below about -30%
#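 Activity here indicates interference with the coupling reaction, not aldolase inhibition. Compounds at 57.5 uM final met coupling enzymes for 10 min at RT; substrate and AmpLite Red detection followed, with a 525/598 nm fluorescence read after 20 min.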
# Tau ThT inhib – blocks human tau fibril formation measured by thioflavin T. P10636. recombinant tau K18 P301L (four-repeat tau fragment), heparin-induced fibrillization, ThT fluorescence. Potency, µM (doses to about 57.4 µM), for inactives: at the highest dose activity, negative = inhibition, usual class: inhibitors. 270,000 compounds, 2.1% hits. AID 1460; further: potency means the concentration at half of the fitted maximal effect; nearly all actives have a fitted effect of over 55% in size
#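 Heparin-induced (20 uM) aggregation of recombinant human K18 P301L tau, 15 uM unlabeled with 0.24 uM labeled, pH 7 acetate buffer, 6 hr at 37 C with compound. Fibrils quantified by 30 uM ThT fluorescence after 1 hr ambient incubation.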
# Active calls of the source: *; ? = inconclusive; nt = no result given; [ ] = remark or other dose. Unless noted, the call rests on the fitted dose curve; in most records, active means well fitted curve in the direction sought with a large enough effect; inconclusive means small, poorly fitted or top-dose-only effect, or another doubt; inactive means no such curve, though single readings can be large; an effect the other way counts as inactive or inconclusive. Unless noted, on the % scale 0 is the no-effect control and ±100 the full control effect.
SMILES,Tau fluor cs,Tau fibril FP,JMJD2E inh,Sfp inh,FBPA coupling cs,Tau ThT inhib
COc1cccc(/C=N/N2C(=O)CSC2=S)c1O,?,?,-4%,?,-1,16µM*
O=C(Nc1nc2n(n1)C(c1ccccc1)C=C(c1ccccc1)N2)c1ccccc1 (centres undefined),-14%,-7%,nt,nt,nt,-14%
Cc1ccc(C)c(N2CCN(C(=O)c3c4c(nc5ccccc35)C(=O)N(C3CCCCC3)C4)CC2)c1,0%,2%,nt,nt,nt,?
O=C(c1cccc(F)c1)N1CCC2(CC1)CCN(c1ccncc1)CC2,nt,nt,nt,25%,3,nt
CSCC[C@@H]1NC(=O)[C@@H](NC(=O)[C@H](CCCNC(=N)N)NC(=O)[C@H](CC(C)C)NC(=O)[C@H](CCSC)NC(=O)[C@H](CC(=O)O)NC(=O)[C@H](Cc2ccccc2)NC(=O)[C@@H](N)CC(=O)O)CSSC[C@@H](C(=O)N[C@@H](Cc2c[nH]c3ccccc23)C(=O)N[C@@H](CCC(N)=O)C(=O)N[C@@H](Cc2ccc(O)cc2)C(=O)O)NC(=O)[C@@H]2CCCN2C(=O)[C@H](CCCNC(=N)N)NC(=O)[C@H](Cc2ccccc2)NC(=O)[C@H](C(C)C)NC(=O)[C@H](CCCNC(=N)N)NC(=O)CNC(=O)[C@H](CC(C)C)NC1=O,nt,nt,nt,nt,1,nt
O=C(Nc1ccc2cn[nH]c2c1)c1c(Cl)cccc1Cl,-11%,-5%,-4%,40µM*,-8,-11%
Cc1cccc(C2NC(=O)c3c(sc4c3CCN(C)C4)N2)c1O (centres undefined),-22%,-13%,nt,nt,nt,16µM*
O=[N+]([O-])c1ccccc1Nc1c2ccccc2nc2ccccc12,?,5%,13%,22%,1,-1%
CCOc1c(OC(C)=O)ccc(/C=C/c2ccc3cccc(OC(C)=O)c3n2)c1[N+](=O)[O-],8.9µM*[quencher],?,-8%,1%,nt,6.3µM*
CC(=O)OCOC(=O)CNc1ccccc1OCCOc1ccccc1NCC(=O)OCOC(C)=O,nt,nt,nt,-15%,0,nt
CCOc1cc(/C=C/c2ccc3cccc([N+](=O)[O-])c3n2)ccc1OCC(=O)N(C)C,-24%,5%,-9%,-11%,1,7.1µM*
O=C(COc1ccccc1F)Nc1nnc(S(=O)(=O)N2CCCCCC2)s1,-13%,-4%,nt,nt,nt,14µM*
CCOc1cc(CNCCc2ccc(S(N)(=O)=O)cc2)ccc1OCc1ccc(Cl)cc1,-22%,8%,-1%,8.9µM*,0,?
CN1[C@@H]2CC[C@H]1CC(OC(=O)[C@@H](O)c1ccccc1)C2 (some centres undefined),nt,nt,7%[25.5 µM],16%,3,nt
COc1ccc2nc(C)cc(N/N=C/c3ccc(F)cc3)c2c1,nt,nt,nt,45µM*,-1,nt
COc1ccc2ccccc2c1C(=O)/C=C\c1ccoc1,-18%,-8%,25µM*,7.9µM*,-26,?
COc1ccc(O[C@H]2C=C[C@@H](c3ccccc3)O[C@H]2COC(=O)CC/C(C)=N\OC[C@@H](C)[C@H](OCc2ccccc2)C(C)C)cc1,-4%[11.6 µM],-3%[11.6 µM],nt,9%,2,-8%[11.5 µM]
CCN(c1ccccc1)S(=O)(=O)c1ccc2[nH]cc(C(=O)NCCOC)c(=O)c2c1,-15%,?,?,2%,0,8%
COC(=O)C1=C[C@@H](C(=O)OC)C2C3=C(C(=O)[C@@]2(C)NC(=O)c2ccccc2)[C@H](c2ccccc2)n2c(=O)n(-c4ccccc4)c(=O)n2[C@@H]3C1 (some centres undefined),nt,nt,nt,8%,0,nt
COc1ccccc1N1CCN(c2ccc(=O)n(CC(=O)O)n2)CC1,-5%,-4%,nt,nt,nt,-1%
COCCCN1C(=O)c2oc3ccccc3c(=O)c2C12C(=O)N(C)c1ccccc12 (centres undefined),-4%,2%,nt,nt,nt,-1%
O=S(=O)(NN1CCOCC1)c1ccc(Cl)s1,-5%,?,7%,-15%,-6,?
Nc1nonc1OCCN1CCN(c2ccc([N+](=O)[O-])c3cccnc23)CC1,?,-1%,-3%,9%,-6,18µM*
COc1ccc2c(n1)Sc1nc3ccccc3nc1N2,4µM*[quencher],6%,-2%,-9%,-2,1µM*
Cc1ccc(Nc2cc(C)c3c(O)cccc3n2)cc1C,14µM*[quencher],?,?,50µM*,-37*,nt
SMILES,Tau fluor cs,Tau fibril FP,JMJD2E inh,Sfp inh,FBPA coupling cs,Tau ThT inhib
CN1CCN(NC(=S)Nc2ccc(OC(F)F)cc2)CC1,-9%,1%,5%,56µM*,5,-9%
O=C(CC1CC2CCC1C2)Nc1nc(-c2ccccn2)cs1 (centres undefined),?,-10%,-41%,35µM*,-4,?
COc1cccc(-c2cncnc2NCc2cccc(C)c2)c1,nt,nt,nt,-12%,-3,nt
O=C(N/N=C/C=C/c1ccco1)c1cnccn1,-5%,1%,0%,10µM*,-10,3%
COc1cccc(-c2cnc(NCc3ccccc3Cl)n2C)c1,?,8%,nt,nt,nt,?
COC(=O)CC1C(=O)NCCN1C(=O)CSc1nc2ccccc2s1 (centres undefined),-12%,?,-11%,71µM*,-2,?
CCc1ccccc1Nc1nc2cc(Cl)c(Cl)cc2nc1-n1nc(C)cc1C,-5%,-7%,nt,nt,nt,1%
O=C(CSc1nnc2c3ccccc3c3ccccc3c2n1)Nc1ccccc1F,?,?,0%,-63%,-40*,?
COc1ccc(CNc2ncncc2-c2cccc(NS(C)(=O)=O)c2)c(OC)c1,nt,nt,nt,3%,2,nt
CCc1ccccc1NC(=O)Nc1ccc(F)cc1,-9%,1%,2%,15%,3,-7%
O=C(CSCCSCC(=O)c1ccco1)c1ccco1,-15%,-14%,-19%,45µM*,-2,?
CCOc1cc(N2CCOCC2)c(OCC)cc1NC(=O)CSc1ncccn1,-9%,4%,-5%,0%,4,-6%
O=C(COC(=O)c1ccc(O)cc1)Nc1cccc(S(=O)(=O)NC2=NCCCCC2)c1,-18%,-11%,0%,8%,1,-9%
COc1cc(OC)c(NC(C)C(=O)NCc2ccccc2)cc1Cl (centres undefined),-22%,-3%,-29%,?,-50*,?
O=C(Nc1ccc2c(c1)OCCO2)c1cccc2nc3ccccc3nc12,?,5%,3%,?,nt,4.5µM*
NC(=O)CC(NC(=O)Cc1cccc2ccccc12)c1ccc(N2CCc3ccccc3C2)c([N+](=O)[O-])c1 (centres undefined),?,-2%,-20%,-26%,-3,11µM*
Cc1ccc(S(=O)Cc2ccc(C(=O)NC3CCCCCC3)o2)cc1 (centres undefined),-7%,-9%,nt,nt,nt,-6%
COc1ccc(N(C)S(=O)(=O)c2ccc3c(c2)n(C)c(=O)c(=O)n3C)cc1,-10%,-3%,nt,nt,nt,-5%
COc1ccc(SCC(CC(C)C)N2CCN(C)CCC2=O)cc1 (centres undefined),nt,nt,nt,-2%,3,nt
Cc1cc(C(=O)CSc2nnnn2C)c(C)n1-c1ccc2c(c1)OCCO2,-13%,3%,-5%,45µM*,-45*,-13%
COc1cc(OC)c2c(=O)c(-c3ccccc3)coc2c1,-19%,-5%,?,?,-6,?
COc1ccc(-c2ccc3c(n2)CCCN3C[C@H](O)CN2CCCc3nc(-c4ccc(Br)cc4)ccc32)cc1,-18%[11.6 µM],6%[11.6 µM],nt,-7%,-6,?
